The supplement of paper PMC13380429

System: Vero E6 infected with SARS-CoV-2
Experiment: inhibition of SARS-CoV-2 cytopathic effect; higher = more antiviral protection, active = above 15
Settings: 48 h

Measured: inhibition of SARS-CoV-2 cytopathic effect

COC(=O)[C@H]1[C@H]2C[C@@H]3c4[nH]c5cc(OC)ccc5c4CCN3C[C@H]2C[C@@H](OC(=O)c2cc(OC)c(OC)c(OC)c2)[C@@H]1OC [reserpine]
inactive: 1 nM 1.33% | 8.33 nM 3.05% | 100 nM 0.71% | 833.33 nM 3.56% | 10000 nM 7.95%

CCC(=O)O[C@]1(C(=O)CCl)[C@@H](C)C[C@H]2[C@@H]3C[C@H](F)C4=CC(=O)C=C[C@]4(C)[C@@]3(F)[C@@H](O)C[C@@]21C [halobetasol-propionate]
inactive: 1 nM -3.17% | 8.33 nM -1.89% | 100 nM -2.65% | 833.33 nM 1.32% | 10000 nM 4.68%

CC1(C)OC2(C)C(O)CC1CC2O (stereo not given) [epomediol]
inactive: 1 nM 7.71% | 8.33 nM 1.77% | 100 nM 4.4% | 833.33 nM 1.92% | 10000 nM 3.17%

CN1C/C=C/CCOc2cccc(c2)-c2ccnc(n2)Nc2cccc(c2)C1
inactive: 1 nM 5.51% | 8.33 nM 0.11% | 100 nM 0.3% | 833.33 nM -10.7% | 10000 nM -9.98%

C[C@@H]1CN(Cc2ccc(F)cc2)[C@@H](C)CN1C(=O)c1cc2c(C(=O)C(=O)N(C)C)cn(C)c2cc1Cl [talmapimod]
inactive: 1 nM -1.36% | 8.33 nM -0.66% | 100 nM -2.57% | 833.33 nM -0.03% | 10000 nM -1.11%

Cc1ccc(C(=O)N(CCCN)[C@@H](c2oc3cc(Cl)ccc3c(=O)c2Cc2ccccc2)C(C)C)cc1
inactive: 1 nM 1.81% | 8.33 nM -1.04% | 100 nM -0.8% | 833.33 nM -2.79% | 10000 nM -24.6%

CCn1cc(C(=O)O)c(=O)c2ccc(C)nc21 [nalidixic-acid]
inactive: 1 nM 0.83% | 8.33 nM 1.11% | 100 nM 0.89% | 833.33 nM 0.77% | 10000 nM -0.57%

COc1cc(Nc2c(C#N)cnc3cc(OCCCN4CCN(C)CC4)c(OC)cc23)c(Cl)cc1Cl [bosutinib]
inactive: 1 nM 0.33% | 8.33 nM -1.8% | 100 nM -1.97% | 833.33 nM -8.27% | 10000 nM -7.97%

COc1ccc(CCC(=O)Nc2nc3ccc(Cl)cc3s2)cc1OC
inactive: 1 nM -2.56% | 8.33 nM -3.14% | 100 nM -2.66% | 833.33 nM 0.12% | 10000 nM 0.38%

CC(=O)c1ccc2c(c1)[C@H](NC(=O)c1ccc(F)c(Cl)c1)[C@H](O)C(C)(C)O2 [tonabersat]
inactive: 1 nM -2.31% | 8.33 nM -1.2% | 100 nM -0.8% | 833.33 nM 1.11% | 10000 nM -2.32%

C[N+]1([O-])[C@@H]2CC[C@H]1C[C@@H](OC(=O)C(CO)c1ccccc1)C2 (stereo not given in full) [atropine-oxide]
inactive: 1 nM -2.53% | 8.33 nM -2.05% | 100 nM -1.67% | 833.33 nM -2.02% | 10000 nM -1.76%

N[C@@H](Cn1ccc(=O)n(Cc2ccccc2C(=O)O)c1=O)C(=O)O
inactive: 1 nM 1.86% | 8.33 nM 3.68% | 100 nM -0.19% | 833.33 nM 1.26% | 10000 nM -0.16%

CC(C)c1cc(CNc2nc(Nc3cc(C4CC4)[nH]n3)cc(N3CCN(C)CC3)n2)on1
inactive: 1 nM 0.13% | 8.33 nM 1.15% | 100 nM 0.48% | 833.33 nM -4.78% | 10000 nM -15%

CCC[C@H](N[C@@H](C)C(=O)N1[C@H](C(=O)O)C[C@@H]2CCCC[C@@H]21)C(=O)OCC [perindopril]
inactive: 1 nM -0.73% | 8.33 nM 1.32% | 100 nM -0.77% | 833.33 nM 0.99% | 10000 nM 0.19%

O=C(O)/C=C/c1ccc(O)c(O)c1 [caffeic-acid]
inactive: 1 nM 2.05% | 8.33 nM -0.05% | 100 nM 0.87% | 833.33 nM -0.22% | 10000 nM -4.36%

COc1ccccc1S(=O)(=O)Nc1ccc2c(c1)CN(C)C(=O)N2
inactive: 1 nM 2.59% | 8.33 nM 3.07% | 100 nM 0.97% | 833.33 nM 1.47% | 10000 nM -5.29%

c1ccc(-c2ccc(CNc3nc(-c4ccccn4)nnc3-c3ccccc3)cc2)cc1
inactive: 1 nM 1.58% | 8.33 nM 0.74% | 100 nM -1.15% | 833.33 nM -4.89% | 10000 nM -14.7%
